# High-throughput results: PubChem BioAssay, National Center for Advancing Translational Sciences (NCATS)
# An excerpt weighted towards active compounds, which were near 9.2% of everything screened.
# FLuc modulator: firefly luciferase modulation, counter-screen for miR-21 project. purified FLuc, Km substrates, luminescence inhibition. 360,000 compounds, 6.9% hits. Potency, µM (highest dose often 57.5 µM), usual class: inhibitors. P08659; also: nearly all actives have a fitted effect of over 55% in size
# Target sequence (P08659 whole entry, looked up): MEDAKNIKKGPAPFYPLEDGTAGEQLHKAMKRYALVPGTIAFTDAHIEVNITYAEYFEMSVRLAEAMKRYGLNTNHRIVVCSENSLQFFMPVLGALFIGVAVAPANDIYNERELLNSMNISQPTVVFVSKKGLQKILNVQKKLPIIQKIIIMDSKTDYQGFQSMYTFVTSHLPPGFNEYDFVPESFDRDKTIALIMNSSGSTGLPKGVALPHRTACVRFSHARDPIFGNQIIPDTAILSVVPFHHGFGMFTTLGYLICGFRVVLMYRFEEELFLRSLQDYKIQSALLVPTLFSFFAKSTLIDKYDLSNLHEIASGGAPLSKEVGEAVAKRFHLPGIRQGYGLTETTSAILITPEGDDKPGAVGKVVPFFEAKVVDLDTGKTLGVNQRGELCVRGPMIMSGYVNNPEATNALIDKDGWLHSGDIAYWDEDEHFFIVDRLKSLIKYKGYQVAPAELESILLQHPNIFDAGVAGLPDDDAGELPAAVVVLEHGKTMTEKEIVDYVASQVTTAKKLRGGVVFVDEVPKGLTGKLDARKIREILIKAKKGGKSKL
#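 Biochemical qHTS of compounds, final roughly 60 µM downward over six points, against 10 nM purified firefly luciferase using Km concentrations of substrates (10 uM D-luciferin, 10 uM ATP) in Tris acetate pH 7.5 buffer; luminescence output.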
# Rab9 promoter act: Rab9 promoter activation; Potency, µM (titrated, usually from 9.22 µM), usual class: activators; 320,000 compounds, 2.8% hits; Huh7 Rab9 promoter-luciferase reporter, luminescence, 24 h; also: nearly all actives have a fitted effect of over 60% in size
#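 Using Huh7 cells stably transfected with Rab9 promoter–luciferase, compounds were incubated 24 h at 37 °C, 5% CO2; luciferase luminescence was read 10 min after reagent addition.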
# NPC1 promoter act: activates the NPC1 promoter | 320,000 compounds, 2.4% hits | Potency, µM (top dose mostly 9.22 µM), actives largely listed as activators | Huh7 NPC1 promoter luciferase reporter, 24 h | AID 485313; also: nearly all actives have a fitted effect of over 60% in size
#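 Readout is luciferase luminescence, reflecting NPC1 promoter activation in stably transfected Huh7 cells after 24 h compound exposure at 37 °C in reduced-serum medium with 10% FBS.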
# SMN2 splice enh: increases expression of the SMN2 splice variant; Potency, µM (doses to about 46.1 µM), most hits filed as activators; HEK293 SMN2-luciferase splicing reporter, luminescence, 30-36 h; AID 1458; 210,000 compounds, 2.8% hits; also: nearly all actives have a fitted effect of over 55% in size
#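 HEK293 cells carry an SMN2 minigene-luciferase reporter in which exon 7 inclusion puts luciferase in frame. Cells were seeded at 2000 cells/well, attached for 10-12 hours, then exposed to compounds for 30-36 hours at 37C before ONE-Glo luminescence.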
# ELG1 DNA repair: blocks ELG1-dependent DNA repair in HEK293T cells; 330,000 compounds, 2.3% hits; AID 504467; HEK293T ELG1-luciferase reporter, luminescence, 16 h; DNA damage induced by 5-fluorouridine; Potency, µM (titrated, usually from 46.1 µM), most hits filed as inhibitors; also: nearly all actives have a fitted effect of over 55% in size
#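 Step one: seed 2,000 cells per well. Step two: pin-transfer compound or DMSO alongside 5-fluorouridine. Step three: incubate 16 hr, 37 °C, 5% CO2. Step four: add ONE-Glo, wait 30 min, read luminescence.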
# ELG1 genotoxic: genotoxicity induction in ELG1-luciferase HEK293T cells; HEK293T ELG1-luciferase reporter, luminescence, 16 h; Potency, µM (series often up to 46 µM), most hits filed as activators; 330,000 compounds, 1.3% hits; AID 504466; also: nearly all actives have a fitted effect of over 60% in size
#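 DMSO vehicle served as control against compound-treated ELG1-luciferase HEK293T cells; exposure lasted 16 hr at 37 °C and 5% CO2, followed by ONE-Glo luminescence detection after 30 min.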
# Numbers stand for hits; i = inactive; ? = inconclusive; nt = no result given; [ ] = another dose, or the depositor's remark. Calls follow the shape of the dose curve; as a rule, active = well fitted curve in the direction sought with a large enough effect; inconclusive = small, poorly fitted or top-dose-only effect, or another doubt; inactive = no such curve, though single readings can be large; an effect the other way counts as inactive or inconclusive.
SMILES,FLuc modulator,Rab9 promoter act,NPC1 promoter act,SMN2 splice enh,ELG1 DNA repair,ELG1 genotoxic
CCC(C)(C)C(=O)Nc1nnc(CCc2ccccc2)s1,?,4µM,2.8µM,nt,?,21µM
S=C(NCCc1ccc(Cl)cc1)NC1CCCCC1,19µM,?,3.98µM,nt,?,i
CCCn1c(SCC(=O)Nc2cccc(S(=O)(=O)N(C)C)c2)nc2ccccc2c1=O,i,i,i,nt,23.1µM,i
C=CCS(=O)(=O)N1CCCC(Cc2ccccc2C)(C(=O)OCC)C1 (stereo unspecified),i,i,i,nt,i,i
CCCCCn1ccc(=O)c2c(C(F)(F)F)nccc21,i,i,i,i,5.8µM,i
COc1ccccc1NC(=O)c1sc2nc(C)c(C(=O)Nc3ccc(C)cc3C)c(-c3cccs3)c2c1N,i,nt,nt,i,nt,nt
CCOC(=O)c1c(-c2ccc(C)o2)csc1NC(=O)CN(C)CC(=O)Nc1ccc(C)cc1,i,i,i,i,15µM,i
O=C1C(c2ccncc2)=C(O)c2ccccc21,2.13µM,4.47µM,0.708µM,3.16µM,?,?
O=C(O)c1ccc(N/N=C/c2c[nH]c3ccccc23)cc1,0.43µM,i,i,nt,?,?
CCc1nc2ccccc2c(C(=O)Nc2cc(C)ccc2C)c1C,i,i,i,nt,i,i
Cc1sc2ncn3ncnc3c2c1C,i,i,i,i,9.2µM,i
CC1CCCCC1NC(=O)NC(=O)COC(=O)c1nccnc1N (stereo unspecified),nt,nt,nt,nt,i,i
O=C(COc1ccc2ccccc2c1)NC1=NCCS1,4.8µM,?,4.5µM,i,i,i
CC(C)(C)NC(=O)C(c1ccc(O)cc1)N(C(=O)CCC(=O)Nc1ccccn1)c1ccc(F)cc1 (stereo unspecified),i,i,i,nt,i,i
COc1ccc(C(=O)Nc2scc(-c3ccc(Cl)cc3Cl)c2C(N)=O)cc1,4.8µM,3.2µM,2.8µM,i,?,i
Cc1cc(C)c2c(N)c(C(=O)Nc3nccs3)sc2n1,0.34µM,1µM,?,?,?,0.33µM
CC1CN/C(=C\C(=O)c2ccc(Cl)cc2)C(=O)N1 (stereo unspecified),2.39µM,0.501µM,0.398µM,3.16µM,?,?
COCCC1CCCCN1C(=O)c1cc(COc2ccc(-n3cncn3)cc2)on1 (stereo unspecified),i,i,i,nt,?,i
COc1ccccc1C(=O)N1CCN(CCNC(=O)C(=O)Nc2ccc(Br)c(C)c2)CC1,i,i,i,nt,?,i
Cc1cccc(CSc2cccc3cccnc23)c1,19µM,i,i,i,?,?
CCNC(=S)Nc1cccc(NC(=O)c2ccccc2O)c1,?,i,i,nt,i,i
O=C(Cn1cnc2ccccc2c1=O)c1ccc2c(c1)OCCO2,6µM,1.3µM,2µM,11µM,?,?
COc1ccccc1NS(=O)(=O)c1cccc(NC(=O)c2nc3nc(C)cc(C)n3n2)c1,i,i,i,i,?,i
CC(=O)Nc1ccc(C(=O)OCC(=O)N2CCC(Cc3ccccc3)CC2)cc1,i,i,i,nt,6.5µM,i
O=C(Nc1cccnc1)c1cnn2cccnc12,i[2.3 µM],i,i,i,i,i
SMILES,FLuc modulator,Rab9 promoter act,NPC1 promoter act,SMN2 splice enh,ELG1 DNA repair,ELG1 genotoxic
Cc1ccc(/C=N/Nc2nc3ccccc3s2)o1,0.849µM,?,?,2µM,?,0.82µM
O=C(COC(=O)c1cc(Cl)nc(Cl)c1)NC1CCCCCC1,nt,nt,nt,nt,?,i
O=C(COc1ccc(Br)cc1Cl)Nc1ncn[nH]1,2.13µM,nt,nt,?,nt,nt
O=C(NCC1CCCO1)c1cccc(Oc2ccc([N+](=O)[O-])cc2Cl)c1 (stereo unspecified),i,i,i,i,?,i
COc1ccc(Cl)cc1NC(=O)CN(C)C(=O)CCCNC(=O)c1ccc(Cl)cc1,13µM,i,i,nt,i,i
CCOc1ccc(/C=N/NC(=O)c2[nH]ncc2Br)c(O)c1,2.13µM,?,?,3.55µM,?,?
CC(C(=O)NC(C)(C)C)N(Cc1cccs1)C(=O)CCN1CCc2ccccc21 (stereo unspecified),i,i,i,i,?,i
CC(C)NC(=O)NC(=O)COc1c(F)c(F)cc(F)c1F,i,i,i,i,i,i
Cc1ccc2cc3c(NC(=O)c4ccco4)nn(CC(C)C)c3nc2c1,i,i,i,i,i,i
O=C(O)CCCN1C(=O)c2cccc3cccc(c23)C1=O,i,i,i,nt,?,i
O=C(COc1ccccc1)OCc1csc(Nc2ccccc2)n1,?,i,i,i,?,i
COc1ccc(-c2cc(C(=O)NCCc3ccc(S(N)(=O)=O)cc3)c3ccccc3n2)cc1,7.6µM,i,i,i,?,i
O=C(Nc1ccon1)c1csc2ccccc12,i,i,i,?,i,i
COc1ccc(C2c3cc(OC)c(OC)cc3CCN2C(=O)c2ccccc2)cc1OC (stereo unspecified),i,i,i,nt,6.5µM,i
